# Test results from PubChem BioAssay (NCATS).
# Several values for one entry are separate records, joined by “and”; a condition that tells them apart may be missing. Equal entries are not always repeated. Inconclusive results are not listed. Activity calls are given as the source filed them. Unless noted, the call rests on the fitted dose curve; in most records, active means well fitted curve in the direction sought with a large enough effect; inconclusive means small, poorly fitted or top-dose-only effect, or another doubt; inactive means no such curve, though single readings can be large; an effect the other way counts as inactive or inconclusive.
# Assays:
# [1] = AP1 Signaling Pathway (AID 357; active means well fitted curve in either direction with a large enough effect, not every such curve was filed as active;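 further: ME-180 reporter cells stimulated with EGF at its EC50 level; on the % scale 0 is the no-effect control and ±100 the full control effect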); conditions: ME-180 AP-1-bla reporter, EGF-induced, beta-lactamase ratio, 5 h
# Method in brief: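 Modulation of EGF-driven AP-1 transcription was assessed with a beta-lactamase reporter in ME-180 cells. Compound and EC50 EGF were co-incubated 5 hours at 37 °C before 2.5-hour CCF4 loading at room temperature and dual-emission reading.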
# [2] = molecular target: Cytochrome P450 1A2 (Homo sapiens) (UniProt P05177); assay: p450-cyp1a2 (AID 410; calls by dose curve; further: potency means the concentration at half of the fitted maximal effect)
# Sequence of Cytochrome P450 1A2 (Homo sapiens) (P05177 whole entry, looked up): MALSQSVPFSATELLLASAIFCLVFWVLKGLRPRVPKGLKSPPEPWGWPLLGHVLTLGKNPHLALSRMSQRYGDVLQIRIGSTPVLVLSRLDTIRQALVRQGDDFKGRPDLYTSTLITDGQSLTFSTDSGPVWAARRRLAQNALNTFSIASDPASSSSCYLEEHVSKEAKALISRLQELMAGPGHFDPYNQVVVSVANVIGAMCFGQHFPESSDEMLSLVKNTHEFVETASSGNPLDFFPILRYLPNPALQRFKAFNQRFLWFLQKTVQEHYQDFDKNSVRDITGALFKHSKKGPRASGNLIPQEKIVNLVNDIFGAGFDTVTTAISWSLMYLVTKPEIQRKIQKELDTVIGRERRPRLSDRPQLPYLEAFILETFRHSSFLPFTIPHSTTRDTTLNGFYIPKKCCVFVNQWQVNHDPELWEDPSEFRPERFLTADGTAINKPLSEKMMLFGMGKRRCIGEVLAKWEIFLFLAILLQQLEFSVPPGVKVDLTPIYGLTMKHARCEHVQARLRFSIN
# Method in brief: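 20nM CYP1A2, 100uM Luciferin-ME (=Km), 100mM KPO4; cpd 10 min RT; +NADPH regen, 60 min RT; stop/detect 20 min; luminescence. Normalized to furafylline 57 uM = full inhibition.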
# [3] = Stat Signaling Pathway (AID 446; active means well fitted curve in either direction with a large enough effect, not every such curve was filed as active;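 further: ME-180 cervical cancer cells given 40 pM IL-6 alongside compound; SIE-controlled beta-lactamase reporter measured as 460/530 nm FRET emission ratio; on the % scale 0 is the no-effect control and ±100 the full control effect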); conditions: ME-180 (cervical carcinoma) SIE beta-lactamase reporter, IL-6 stimulated, 5 h
# Method in brief: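 FRET read-out (405 nm excitation, 460/530 nm emission) of a beta-lactamase reporter under a STAT-inducible element in ME-180 cervical carcinoma cells. Cells with compound receive 40 pM IL-6 for 5 h. Values are normalised to AC90 stimulation and AC90 JAK-inhibitor controls.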
# [4] = molecular target: Glucocorticoid receptor (Homo sapiens) (UniProt P04150); assay: GR-GFP Redistribution (AID 450;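 active means compounds whose dose series gives a full or clear partial fitted curve of increased nuclear translocation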; further: potency means the concentration at half of the fitted maximal effect); conditions: U2OS GR-GFP nuclear translocation, laser cytometry, 2 h
# Sequence of Glucocorticoid receptor (Homo sapiens) (P04150 whole entry, looked up, the tested form may be a part): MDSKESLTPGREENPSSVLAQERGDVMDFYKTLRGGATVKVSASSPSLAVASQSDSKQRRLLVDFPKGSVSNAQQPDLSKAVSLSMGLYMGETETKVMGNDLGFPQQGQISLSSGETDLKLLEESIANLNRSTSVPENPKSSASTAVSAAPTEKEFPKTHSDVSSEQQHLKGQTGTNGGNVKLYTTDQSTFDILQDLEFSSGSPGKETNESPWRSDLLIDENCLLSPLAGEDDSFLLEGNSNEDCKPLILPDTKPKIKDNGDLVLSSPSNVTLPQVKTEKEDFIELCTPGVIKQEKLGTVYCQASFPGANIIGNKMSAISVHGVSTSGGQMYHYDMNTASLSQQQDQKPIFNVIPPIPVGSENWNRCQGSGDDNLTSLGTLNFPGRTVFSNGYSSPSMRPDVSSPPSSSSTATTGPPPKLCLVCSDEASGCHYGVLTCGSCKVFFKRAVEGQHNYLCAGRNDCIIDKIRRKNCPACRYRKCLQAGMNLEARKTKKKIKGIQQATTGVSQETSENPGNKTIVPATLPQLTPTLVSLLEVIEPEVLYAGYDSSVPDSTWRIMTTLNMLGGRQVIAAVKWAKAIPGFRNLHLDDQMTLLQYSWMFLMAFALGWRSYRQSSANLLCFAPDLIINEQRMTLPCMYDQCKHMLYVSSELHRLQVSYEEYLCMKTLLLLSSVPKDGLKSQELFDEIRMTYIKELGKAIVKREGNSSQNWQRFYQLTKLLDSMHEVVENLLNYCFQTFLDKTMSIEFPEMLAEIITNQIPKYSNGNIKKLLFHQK
# [5] = molecular target: Glucocorticoid receptor (Homo sapiens) (UniProt P04150); assay: GR-EFC Redistribution (AID 451; calls by dose curve; further: potency means the concentration at half of the fitted maximal effect); conditions: CHO-K1 GR-EFC translocation, beta-gal luminescence, 2 h
# Method in brief: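 Translocation of GR-ED fusion to nuclear EA restores b-gal, read by luminescence after 1 h room-temperature detection. Engineered CHO-K1 biosensor cells, 1,000/well, exposed 2 h at 37 C to titrations up to 46 uM final.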
# [6] = molecular target: Mitogen-activated protein kinase 10 (Mus musculus) (UniProt Q61831); assay: JNK3 AlphaScreen Assay (AID 530; active means well fitted curve in either direction with a large enough effect, not every such curve was filed as active;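 further: kinase came from lysate of stimulated human HepG2 cells; signal reports phosphorylation of biotinylated GST-cJun 1-79 at Ser73 with 10 µM ATP; on the % scale 0 is the no-effect control and ±100 the full control effect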)
# Method in brief: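 Kinase buffer: 20 mM Tris-HCl pH 7.6, 10 mM MgCl2, 1 mM DTT, 0.1 mM Na3VO4, 0.01% Tween-20; ATP 10 uM. Substrate biotin-GST-cJun(1-79), enzyme from activated HepG2 lysates. Detection by Ser73 phospho-antibody AlphaScreen.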
# [7] = molecular target: 3',5'-cyclic-AMP phosphodiesterase 4B (Homo sapiens) (UniProt Q07343); assay: qHTS Assay for Inhibitors of PDE-IV (AID 607; active means well fitted activation curve with a large enough effect in the main read-out, with a control signal flat, not every such curve was filed as active; further: % of control where 0% means no effect)
# Sequence of 3',5'-cyclic-AMP phosphodiesterase 4B (Homo sapiens) (Q07343 whole entry, looked up): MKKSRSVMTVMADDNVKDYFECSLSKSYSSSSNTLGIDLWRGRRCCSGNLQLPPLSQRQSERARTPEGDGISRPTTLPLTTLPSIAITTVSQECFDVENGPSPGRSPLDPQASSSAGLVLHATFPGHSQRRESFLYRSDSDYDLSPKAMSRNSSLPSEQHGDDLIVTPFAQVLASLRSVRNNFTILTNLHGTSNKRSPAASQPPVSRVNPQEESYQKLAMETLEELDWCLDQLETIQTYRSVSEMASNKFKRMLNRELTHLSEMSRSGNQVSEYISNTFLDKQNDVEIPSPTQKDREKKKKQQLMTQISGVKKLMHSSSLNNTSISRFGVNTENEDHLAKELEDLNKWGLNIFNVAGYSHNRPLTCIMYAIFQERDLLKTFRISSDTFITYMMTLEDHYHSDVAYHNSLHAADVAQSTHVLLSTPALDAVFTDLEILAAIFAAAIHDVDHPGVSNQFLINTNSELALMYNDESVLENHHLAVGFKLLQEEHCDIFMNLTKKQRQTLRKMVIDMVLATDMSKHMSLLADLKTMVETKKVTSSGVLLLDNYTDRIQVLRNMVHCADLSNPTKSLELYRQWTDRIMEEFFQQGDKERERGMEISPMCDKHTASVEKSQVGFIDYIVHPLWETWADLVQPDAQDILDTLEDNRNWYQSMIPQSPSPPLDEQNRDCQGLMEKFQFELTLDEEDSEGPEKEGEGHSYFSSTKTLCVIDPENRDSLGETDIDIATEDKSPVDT
# Method in brief: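 Cell-based read-out of cAMP via a modified cyclic nucleotide-gated channel and membrane potential dye (535/590 nm) in HEK293 cells expressing PDE4 endogenously. Compounds tested up to 22.9 uM final; 100 uM RO 20-1724 reference.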
# [8] = molecular target: Guanine nucleotide-binding protein G(i) subunit alpha-1 (Homo sapiens) (UniProt P63096); assay: qHTS Assay for Inhibitors of RGS12 GoLoco Motif Activity (Green Fluorophore) (AID 879);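 further: 0% = labeled peptide with Gαi1 and full inhibition = labeled peptide alone without protein; negative values mean loss of peptide binding seen as reduced polarization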
# Sequence of Guanine nucleotide-binding protein G(i) subunit alpha-1 (Homo sapiens) (P63096 whole entry, looked up): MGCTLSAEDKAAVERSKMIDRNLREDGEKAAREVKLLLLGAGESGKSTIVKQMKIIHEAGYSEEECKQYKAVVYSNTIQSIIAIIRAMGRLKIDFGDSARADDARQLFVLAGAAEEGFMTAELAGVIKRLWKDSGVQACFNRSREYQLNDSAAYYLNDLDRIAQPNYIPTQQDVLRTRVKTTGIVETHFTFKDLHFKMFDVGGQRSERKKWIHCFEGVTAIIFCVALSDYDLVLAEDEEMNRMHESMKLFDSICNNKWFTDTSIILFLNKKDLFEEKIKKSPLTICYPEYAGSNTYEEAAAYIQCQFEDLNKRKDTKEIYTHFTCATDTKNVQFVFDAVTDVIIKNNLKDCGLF
# Method in brief: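 A drop in FITC polarization marked displacement of the FITC-tagged RGS12 GoLoco peptide (10 nM) from Gαi1 (50 nM). Compounds were incubated 10 min at room temperature in Tris pH 7.5 buffer containing 150 mM NaCl, 0.1 mM GDP and 0.05% NP40; unlabeled peptide titration served as control.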
# [9] = molecular target: Cytochrome P450 3A4 (Homo sapiens) (UniProt P08684); assay: qHTS Assay for Activators of Cytochrome P450 3A4 (AID 885); further: nearly all actives have a fitted effect of over 65% in size
# Sequence of Cytochrome P450 3A4 (Homo sapiens) (P08684 whole entry, looked up): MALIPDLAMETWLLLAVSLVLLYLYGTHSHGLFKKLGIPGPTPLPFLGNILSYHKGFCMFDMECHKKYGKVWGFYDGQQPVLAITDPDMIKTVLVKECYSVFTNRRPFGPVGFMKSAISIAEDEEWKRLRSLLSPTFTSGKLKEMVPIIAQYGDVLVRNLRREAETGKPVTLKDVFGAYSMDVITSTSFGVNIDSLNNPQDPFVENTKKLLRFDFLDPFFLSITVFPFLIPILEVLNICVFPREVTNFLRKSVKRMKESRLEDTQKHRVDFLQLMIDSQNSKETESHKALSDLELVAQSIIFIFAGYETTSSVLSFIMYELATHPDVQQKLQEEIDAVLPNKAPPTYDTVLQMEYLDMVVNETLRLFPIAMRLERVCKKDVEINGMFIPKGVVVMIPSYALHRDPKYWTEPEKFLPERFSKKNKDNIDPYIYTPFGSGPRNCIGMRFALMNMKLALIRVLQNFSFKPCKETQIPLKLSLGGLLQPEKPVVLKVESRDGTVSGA
# Method in brief: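 Luminescent readout of luciferin formed from 25 uM Luciferin-PPXE (KM level) by 20 nM CYP3A4 in 200 mM KPO4, with 60 min NADPH-driven reaction at room temperature after 10 min compound exposure. Ketoconazole (57 uM) defined 100% inhibition.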
# [10] = molecular target: Cytochrome P450 2D6 (Homo sapiens) (UniProt P10635); assay: qHTS Assay for Inhibitors and Substrates of Cytochrome P450 2D6 (AID 891); further: potency means the concentration at half of the fitted maximal effect; nearly all actives have a fitted effect of over 60% in size
# Sequence of Cytochrome P450 2D6 (Homo sapiens) (P10635 whole entry, looked up): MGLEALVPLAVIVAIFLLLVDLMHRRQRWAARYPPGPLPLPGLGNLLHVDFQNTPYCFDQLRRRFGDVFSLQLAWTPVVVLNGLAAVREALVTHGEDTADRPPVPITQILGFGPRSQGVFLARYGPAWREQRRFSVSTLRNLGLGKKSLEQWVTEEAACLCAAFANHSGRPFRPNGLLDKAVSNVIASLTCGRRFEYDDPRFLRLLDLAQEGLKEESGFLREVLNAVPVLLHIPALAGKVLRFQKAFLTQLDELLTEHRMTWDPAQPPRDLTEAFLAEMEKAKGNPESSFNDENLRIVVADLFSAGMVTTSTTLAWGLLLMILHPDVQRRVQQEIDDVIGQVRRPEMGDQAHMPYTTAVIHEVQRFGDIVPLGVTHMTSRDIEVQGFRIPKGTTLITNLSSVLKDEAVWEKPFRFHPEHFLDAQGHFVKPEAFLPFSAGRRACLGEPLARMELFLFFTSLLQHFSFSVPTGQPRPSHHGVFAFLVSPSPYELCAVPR
# Method in brief: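 Luminescent read-out of luciferin formed by 5 nM human CYP2D6 demethylating 30 uM Luciferin-ME EGE (Km level) over 60 min at room temperature after NADPH regeneration addition. Data normalized to full inhibition by 1.43 uM quinidine.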
# [11] = molecular target: Cytochrome P450 2C19 (Homo sapiens) (UniProt P33261); assay: qHTS Assay for Inhibitors and Substrates of Cytochrome P450 2C19 (AID 899); further: potency means the concentration at half of the fitted maximal effect; nearly all actives have a fitted effect of over 60% in size
# Method in brief: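 Luminescence readout of luciferin formed from 10uM Luciferin-H EGE (KM level) by 5 nM CYP2C19 in 50mM KPO4. 60 min NADPH-driven reaction at 37C after 10 min compound preincubation; data scaled to 57uM ketoconazole inhibition.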
# [12] = qHTS Assay for Identification of Small Molecule Antagonists for Thrombopoietin (TPO) Signaling Pathway (AID 918); conditions: TPO-dependent cell signaling reporter, antagonist mode; further: potency means the concentration at half of the fitted maximal effect; nearly all actives have a fitted effect of over 60% in size
# Method in brief: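 Luminescence read-out: GPIIb-promoter luciferase in Ba/F3 cells carrying human TPO receptor. Compounds added with 26 pM TPO (EC50), 24 hrs, 37 C, 5% CO2; cells deprived of IL-3 overnight beforehand. Inhibition of signal scored.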
# [13] = molecular target: Muscarinic acetylcholine receptor M1 (Rattus norvegicus) (UniProt P08482); assay: qHTS Assay for Antagonists of Acetylcholine Muscarinic M1 Receptor: Kinetic Measurement of Intracellular Calcium Response (AID 943); further: potency means the concentration at half of the fitted maximal effect; nearly all actives have a fitted effect of over 75% in size
# Method in brief: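 Read-out: peak over basal Fluo-4 fluorescence, kinetic at 1 Hz for 4 min after EC80 carbachol (100 nM final). Rat M1-CHO cells, dye loaded 1 h at 37C, compound added 10 min before agonist.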
# [14] = molecular target: Alpha-galactosidase A (Homo sapiens) (UniProt P06280); assay: Counterscreen for Glucocerebrosidase Inhibitors: qHTS Assay for Human alpha-Galactosidase at pH 4.5 (AID 992); further: 0% is about no effect
# Sequence of Alpha-galactosidase A (Homo sapiens) (P06280 whole entry, looked up): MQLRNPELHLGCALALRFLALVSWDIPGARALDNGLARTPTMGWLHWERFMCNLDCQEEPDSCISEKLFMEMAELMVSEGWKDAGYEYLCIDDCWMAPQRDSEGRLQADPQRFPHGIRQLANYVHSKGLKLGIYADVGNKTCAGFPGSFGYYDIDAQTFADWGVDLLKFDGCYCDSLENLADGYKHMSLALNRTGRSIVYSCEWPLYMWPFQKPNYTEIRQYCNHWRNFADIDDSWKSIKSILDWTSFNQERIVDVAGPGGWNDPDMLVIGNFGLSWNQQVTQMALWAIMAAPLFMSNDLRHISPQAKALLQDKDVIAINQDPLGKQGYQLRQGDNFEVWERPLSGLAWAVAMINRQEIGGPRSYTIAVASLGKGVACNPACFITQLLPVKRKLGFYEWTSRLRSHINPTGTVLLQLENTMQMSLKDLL
# Method in brief: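 Fluorogenic 1536-well qHTS at pH 4.5 (citrate, Tween-20): 2 nM enzyme, 80 uM 4-MU-alpha-galactoside, 20 min room temperature, NaOH/glycine stop. Titration 0.7 nM to 77 uM, data normalized to no-enzyme and full-activity controls, Hill-fitted AC50.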
# [15] = molecular target: alpha-glucosidase (Oryza sativa, rice) (UniProt Q653V4); assay: Counterscreen for Glucocerebrosidase Inhibitors: qHTS Assay for Rice alpha-Glucosidase at pH 5.0 (AID 997);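 further: 0% = full activity with enzyme and -100% = basal without enzyme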
# Method in brief: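 Endpoint fluorogenic assay at pH 5.0: compounds (0.7 nM to 77 uM) titrated against 4 nM rice enzyme and 400 uM 4-MU-alpha-glucoside for 20 min at room temperature; NaOH/glycine stop, read ex 365/em 440 nm, Hill-fitted AC50.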
# [16] = qHTS Assay for Lipid Storage Modulators (AID 1519; calls by dose curve; on activity change, negative = inhibition: on the % scale 0 is the no-effect control and ±100 the full control effect); conditions: Drosophila S3 cells, BODIPY lipid droplet/cell ratio, laser cytometry, cells loaded with oleic acid
# Method in brief: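 Cells seeded at 5,000 per well were treated with compounds over a concentration series and loaded with oleic acid (400 uM, as added). Lipid droplet fluorescence (488 nm excitation, 500-530 nm channel) was read by laser-scanning cytometry and normalized to 20 uM Triacsin C.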
# [17] = molecular target: Ubiquitin carboxyl-terminal hydrolase 1 (Homo sapiens) (UniProt O94782); assay: Inhibitors of USP1/UAF1: Pilot qHTS (AID 504865);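 further: rhodamine fluorescence freed from ubiquitin-rhodamine substrate followed over time; top concentration of the series differs between compounds; on the % scale 0 is the no-effect control and ±100 the full control effect; nearly all actives have a fitted effect of over 35% in size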
# Sequence of Ubiquitin carboxyl-terminal hydrolase 1 (Homo sapiens) (O94782 whole entry, looked up): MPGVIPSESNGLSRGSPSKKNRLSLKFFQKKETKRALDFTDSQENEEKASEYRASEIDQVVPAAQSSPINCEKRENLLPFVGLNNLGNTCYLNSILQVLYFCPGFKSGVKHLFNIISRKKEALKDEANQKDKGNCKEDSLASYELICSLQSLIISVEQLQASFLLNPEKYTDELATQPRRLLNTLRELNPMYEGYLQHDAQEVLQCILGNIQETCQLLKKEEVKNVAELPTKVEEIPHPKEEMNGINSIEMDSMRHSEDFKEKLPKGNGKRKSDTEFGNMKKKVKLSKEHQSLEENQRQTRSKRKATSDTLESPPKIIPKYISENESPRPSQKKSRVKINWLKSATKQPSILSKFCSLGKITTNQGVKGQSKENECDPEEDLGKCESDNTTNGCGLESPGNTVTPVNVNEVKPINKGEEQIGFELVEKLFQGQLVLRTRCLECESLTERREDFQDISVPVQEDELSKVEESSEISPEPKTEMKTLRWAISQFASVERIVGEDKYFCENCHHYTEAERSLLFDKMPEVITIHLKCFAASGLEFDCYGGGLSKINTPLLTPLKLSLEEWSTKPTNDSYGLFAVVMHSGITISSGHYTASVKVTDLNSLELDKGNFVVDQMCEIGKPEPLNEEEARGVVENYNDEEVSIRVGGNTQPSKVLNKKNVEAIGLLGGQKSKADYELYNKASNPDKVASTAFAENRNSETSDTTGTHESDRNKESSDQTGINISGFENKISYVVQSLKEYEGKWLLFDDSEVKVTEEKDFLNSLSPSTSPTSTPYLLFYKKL
# Method in brief: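 Kinetic fluorescence assay: 1nM USP1/UAF1, 15 min compound preincubation, then 150nM Ub-Rho; 480/540 nm.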
# [18] = molecular target: DNA dC->dU-editing enzyme APOBEC-3G (Homo sapiens) (UniProt Q9HC16); assay: qHTS for inhibitors of Vif-A3G interactions: Validation (AID 588379); further: 0% is about no effect
# Sequence of DNA dC->dU-editing enzyme APOBEC-3G (Homo sapiens) (Q9HC16 whole entry, looked up): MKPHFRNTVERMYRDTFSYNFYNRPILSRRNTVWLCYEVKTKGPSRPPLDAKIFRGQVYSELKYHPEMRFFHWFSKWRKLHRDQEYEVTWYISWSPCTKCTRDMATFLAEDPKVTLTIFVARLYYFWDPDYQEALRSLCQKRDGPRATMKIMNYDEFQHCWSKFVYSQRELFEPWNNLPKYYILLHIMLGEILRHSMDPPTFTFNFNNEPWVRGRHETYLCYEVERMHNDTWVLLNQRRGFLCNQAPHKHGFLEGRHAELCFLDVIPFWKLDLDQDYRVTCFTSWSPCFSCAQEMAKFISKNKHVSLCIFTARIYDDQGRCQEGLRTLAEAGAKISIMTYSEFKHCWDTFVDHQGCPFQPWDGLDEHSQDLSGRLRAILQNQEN
# Method in brief: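 Yellow fluorescence (Ex 488, Em 500-530) of Vif-coexpressing HeLa A3G-eYFP cells, scanned by Acumen cytometer, reports blocked A3G degradation. Cells plated at 700/well overnight at 37 deg C before compound addition, then a further overnight compound incubation at 37 deg C.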
# [19] = system: Zika virus NS2B-NS3 protease; assay: Primary screen GU AMC qHTS for Zika virus inhibitors (AID 1347154);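 further: 0% = no-inhibitor control and -100% = no-enzyme control; nearly all actives have a fitted effect of over 70% in size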
# Method in brief: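 Fluorogenic AMC-substrate cleavage by noncovalent NS2B-NS3 protease complex (25 nM, pH 8.0 Tris buffer with Tween 20) followed for 15 minutes at room temperature (~20% conversion). Percent inhibition from ex340/em450 signal change, fitted by 4-parameter Hill equation.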
# [20] = Counterscreen qHTS for small molecule stabilizers of the endoplasmic reticulum resident proteome: GLuc-NoTag assay (AID 1508627);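 further: SH-SY5Y cells given compound then 100 nM thapsigargin to empty ER calcium; 0% = thapsigargin alone and -100% = DMSO vehicle control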
# Method in brief: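 Counterscreen line: SH-SY5Y-GLuc-NoTag cells, treated with compound 19 hr before a 4 hr, 100 nM thapsigargin calcium depletion. Secreted Gaussia luciferase in the medium was measured by luminescence after coelenterazine was added (0.07x final), with cells unlysed.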
# [21] = Confirmatory qHTS for small molecule stabilizers of the endoplasmic reticulum resident proteome: Secreted ER Calcium Modulated Protein (SERCaMP) assay (AID 1508628); further: potency means the concentration at half of the fitted maximal effect; nearly all actives have a fitted effect of over 40% in size
# Method in brief: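 GLuc-SERCaMP-expressing SH-SY5Y cells, pretreated 16 h with compound, are challenged with thapsigargin to empty ER calcium stores; after 4 h, coelenterazine is added directly to the medium and luminescence is imaged.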
smiles,measurement,setting,value
CSc1ccc2c(c1)[C@H](N1CCN(C)CC1)Cc1ccccc1S2,"activity change, negative = inhibition",[1]; at 17.2 µM (top of the series),22.7% (inactive)
same,"activity change, negative = inhibition",[1]; at 38 µM (top of the series),16% (inactive)
same,Potency,[2],31.6 µM (active)
same,"activity, negative = inhibition",[3]; at 17.2 µM (top of the series),-9.5% (inactive)
same,"activity, negative = inhibition",[3]; at 38 µM (top of the series),-17.1% (inactive)
same,Potency,[4],> 46 µM (inactive) and > 20.6 µM (inactive)
same,Potency,[5],> 46 µM (inactive) and > 20.6 µM (inactive)
same,Potency,[6],inactive
same,Potency,[7],inactive
same,outcome,[8],inactive
same,Potency,[9],inactive
same,Potency,[10],3.98 µM (active) and 1.58 µM (active) and 316 nM (active)
same,Potency,[11],7.94 µM (active)
same,Potency,[12],10 µM (active)
same,Potency,[13],2.24 µM (active)
same,outcome,[14],inactive
same,outcome,[15],inactive
same,"activity change, negative = inhibition",[16]; at 25.7 µM (top of the series),-1.54% (inactive)
same,max response,[16]; measured here: cell count channel max response,-9.42%
same,max response,[16]; measured here: lipid channel max response,-12.6%
same,Potency,[17],inactive
same,Potency,[18],inactive
same,Potency,[19],inactive
same,Potency,[20],inactive
same,Potency,[21],7.94 µM (active)
CC(C)N1CCN(c2ccc(C(=O)c3c(-c4ccc(O)cc4)sc4cc(O)ccc34)cc2)CC1,Potency,[19],inactive
same,Potency,[20],inactive
